Reference: the supplement of paper PMC12282887
± gives the standard deviation of the averaged measurements.

Columns and labels:
Test in all cases: promoter activity interaction Z-score (Lux/OD deviation from empty-vector control); higher = stronger promoter induction by the compound
[1] = system: E. coli BW25113 acrABp lux reporter
Summary of the method: (§1)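 Wild-type E. coli BW25113 and three single-gene deletion strains, each carrying a low-copy luxCDABE promoter reporter, were grown at 37°C in 40 µl LB Lennox per well of a 384-well plate. Every compound was applied at four 1:2 dilutions in biological duplicates, and OD600 and luminescence were read every 30 min for 12 h. Integration covered 0–8 h for wild type and 1–9 h for deletion strains, and wells under 10% of the median growth value were removed. Scores are Z-transformed residuals of growth-normalised luminescence fitted against a control.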

[2] = system: E. coli BW25113 micFp lux reporter
Summary of the method: as §1

[3] = system: E. coli BW25113 ompFp lux reporter
Summary of the method: as §1

[4] = system: E. coli BW25113 robp lux reporter
Summary of the method: as §1

[5] = system: E. coli BW25113 soxSp lux reporter
Summary of the method: as §1

[6] = system: E. coli BW25113 tolCp lux reporter
Summary of the method: as §1

[7] = 0.063 µg/ml, genetic background: wild type
[8] = 0.063 µg/ml, genetic background: ΔmarA
[9] = 0.063 µg/ml, genetic background: Δrob
[10] = 0.063 µg/ml, genetic background: ΔsoxS
[11] = 0.13 µg/ml, genetic background: wild type
[12] = 0.13 µg/ml, genetic background: ΔmarA
[13] = 0.13 µg/ml, genetic background: Δrob
[14] = 0.13 µg/ml, genetic background: ΔsoxS
[15] = 0.25 µg/ml, genetic background: wild type
[16] = 0.25 µg/ml, genetic background: ΔmarA
[17] = 0.25 µg/ml, genetic background: Δrob
[18] = 0.25 µg/ml, genetic background: ΔsoxS
[19] = 0.5 µg/ml, genetic background: wild type
[20] = 0.5 µg/ml, genetic background: ΔmarA
[21] = 0.5 µg/ml, genetic background: Δrob
[22] = 0.5 µg/ml, genetic background: ΔsoxS

`CO[C@@]12[C@H](COC(N)=O)C3=C(C(=O)C(C)=C(N)C3=O)N1C[C@@H]1N[C@@H]12` [Mitomycin C] was tested, and the “promoter activity interaction Z-score” value [1, 7] was 0.203 ± 0.26, the “promoter activity interaction Z-score” value [1, 8] was -0.582 ± 1.1 and the “promoter activity interaction Z-score” value [1, 9] was 0.184 ± 0.69. The “promoter activity interaction Z-score” value [1, 10] was 0.15 ± 0.32, the “promoter activity interaction Z-score” value [1, 11] was -0.161 ± 0.0059 and the “promoter activity interaction Z-score” value [1, 12] was 1.65 ± 0.15. The “promoter activity interaction Z-score” value [1, 13] was 0.0466 ± 0.51, the “promoter activity interaction Z-score” value [1, 14] was 0.106 ± 0.043 and the “promoter activity interaction Z-score” value [1, 15] was 0.269 ± 0.076. For the same compound, the “promoter activity interaction Z-score” value [1, 16] was 0.437 ± 0.76, the “promoter activity interaction Z-score” value [1, 17] was -0.105 ± 0.42 and the “promoter activity interaction Z-score” value [1, 18] was -0.0948 ± 0.4. For the same compound, the “promoter activity interaction Z-score” value [1, 19] was 0.332 ± 0.099, the “promoter activity interaction Z-score” value [1, 20] was 1.08 ± 0.83 and the “promoter activity interaction Z-score” value [1, 21] was -0.0462 ± 0.55. The “promoter activity interaction Z-score” value [1, 22] was 0.117 ± 0.79, the “promoter activity interaction Z-score” value [2, 7] was 0.161 ± 0.24 and the “promoter activity interaction Z-score” value [2, 8] was 0.0738 ± 0.13. The “promoter activity interaction Z-score” value [2, 9] was -0.0403 ± 0.002, the “promoter activity interaction Z-score” value [2, 10] was 0.173 ± 0.094 and the “promoter activity interaction Z-score” value [2, 11] was -0.0611 ± 0.13. The “promoter activity interaction Z-score” value [2, 12] was 0.273 ± 0.08, the “promoter activity interaction Z-score” value [2, 13] was 0.135 ± 0.19 and the “promoter activity interaction Z-score” value [2, 14] was 0.423 ± 0.057. The “promoter activity interaction Z-score” value [2, 15] was 0.189 ± 0.054, the “promoter activity interaction Z-score” value [2, 16] was 0.0506 ± 0.14 and the “promoter activity interaction Z-score” value [2, 17] was -0.0293 ± 0.023. The “promoter activity interaction Z-score” value [2, 18] was -0.0557 ± 0.14, the “promoter activity interaction Z-score” value [2, 19] was -0.299 ± 0.0083 and the “promoter activity interaction Z-score” value [2, 20] was -0.029 ± 0.23. For the same compound, the “promoter activity interaction Z-score” value [2, 21] was 0.266 ± 0.055, the “promoter activity interaction Z-score” value [2, 22] was 0.362 ± 0.13 and the “promoter activity interaction Z-score” value [3, 7] was 0.468 ± 0.27. For the same compound, the “promoter activity interaction Z-score” value [3, 8] was -0.243 ± 0.38, the “promoter activity interaction Z-score” value [3, 9] was 0.492 ± 0.67 and the “promoter activity interaction Z-score” value [3, 10] was 0.619 ± 0.42. For the same compound, the “promoter activity interaction Z-score” value [3, 11] was 0.0398 ± 0.41, the “promoter activity interaction Z-score” value [3, 12] was 1.58 ± 1 and the “promoter activity interaction Z-score” value [3, 13] was 0.963 ± 0.14. The “promoter activity interaction Z-score” value [3, 14] was 0.857 ± 0.077, the “promoter activity interaction Z-score” value [3, 15] was 0.439 ± 0.22 and the “promoter activity interaction Z-score” value [3, 16] was -0.0015 ± 0.17. The “promoter activity interaction Z-score” value [3, 17] was 1 ± 0.15, the “promoter activity interaction Z-score” value [3, 18] was -0.0721 ± 0.25 and the “promoter activity interaction Z-score” value [3, 19] was 0.63 ± 0.16. The “promoter activity interaction Z-score” value [3, 20] was 1.34 ± 1.3, the “promoter activity interaction Z-score” value [3, 21] was 1.2 ± 0.71 and the “promoter activity interaction Z-score” value [3, 22] was 0.778 ± 0.46. For the same compound, the “promoter activity interaction Z-score” value [4, 7] was 0.242 ± 0.52, the “promoter activity interaction Z-score” value [4, 8] was -0.678 ± 0.028 and the “promoter activity interaction Z-score” value [4, 9] was 0.808 ± 0.56. The “promoter activity interaction Z-score” value [4, 10] was -0.138 ± 0.57, the “promoter activity interaction Z-score” value [4, 11] was 0.512 ± 0.4 and the “promoter activity interaction Z-score” value [4, 12] was 2.91 ± 0.44. For the same compound, the “promoter activity interaction Z-score” value [4, 13] was 0.0783 ± 0.46, the “promoter activity interaction Z-score” value [4, 14] was 0.758 ± 1.5 and the “promoter activity interaction Z-score” value [4, 15] was 1.16 ± 0.6. For the same compound, the “promoter activity interaction Z-score” value [4, 16] was 0.136 ± 0.099, the “promoter activity interaction Z-score” value [4, 17] was 0.453 ± 0.084 and the “promoter activity interaction Z-score” value [4, 18] was -0.883 ± 0.36. The “promoter activity interaction Z-score” value [4, 19] was 1.05 ± 0.1, the “promoter activity interaction Z-score” value [4, 20] was 0.91 ± 0.79 and the “promoter activity interaction Z-score” value [4, 21] was 0.226 ± 0.38. The “promoter activity interaction Z-score” value [4, 22] was -0.0862 ± 0.5, the “promoter activity interaction Z-score” value [5, 7] was 0.078 ± 0.11 and the “promoter activity interaction Z-score” value [5, 8] was -0.129 ± 0.16. For the same compound, the “promoter activity interaction Z-score” value [5, 9] was -0.043 ± 0.0072, the “promoter activity interaction Z-score” value [5, 10] was 0.00107 ± 0.095 and the “promoter activity interaction Z-score” value [5, 11] was -0.0775 ± 0.16. For the same compound, the “promoter activity interaction Z-score” value [5, 12] was -0.0258 ± 0.096, the “promoter activity interaction Z-score” value [5, 13] was -0.0896 ± 0.043 and the “promoter activity interaction Z-score” value [5, 14] was -0.0792 ± 0.22. For the same compound, the “promoter activity interaction Z-score” value [5, 15] was 0.185 ± 0.009, the “promoter activity interaction Z-score” value [5, 16] was -0.158 ± 0.067 and the “promoter activity interaction Z-score” value [5, 17] was 0.12 ± 0.092. For the same compound, the “promoter activity interaction Z-score” value [5, 18] was -0.0761 ± 0.073, the “promoter activity interaction Z-score” value [5, 19] was 0.163 ± 0.12 and the “promoter activity interaction Z-score” value [5, 20] was -0.1 ± 0.14. For the same compound, the “promoter activity interaction Z-score” value [5, 21] was -0.0272 ± 0.011, the “promoter activity interaction Z-score” value [5, 22] was 0.103 ± 0.21 and the “promoter activity interaction Z-score” value [6, 7] was 0.274 ± 0.61. For the same compound, the “promoter activity interaction Z-score” value [6, 8] was -0.71 ± 0.23, the “promoter activity interaction Z-score” value [6, 9] was -0.666 ± 0.03 and the “promoter activity interaction Z-score” value [6, 10] was 0.252 ± 0.77. The “promoter activity interaction Z-score” value [6, 11] was 0.0384 ± 0.54, the “promoter activity interaction Z-score” value [6, 12] was 0.367 ± 0.36 and the “promoter activity interaction Z-score” value [6, 13] was 0.81 ± 0.56. The “promoter activity interaction Z-score” value [6, 14] was 0.264 ± 0.25, the “promoter activity interaction Z-score” value [6, 15] was 0.00312 ± 0.045 and the “promoter activity interaction Z-score” value [6, 16] was -0.556 ± 0.81. The “promoter activity interaction Z-score” value [6, 17] was 0.121 ± 0.86, the “promoter activity interaction Z-score” value [6, 18] was 1.27 ± 0.93 and the “promoter activity interaction Z-score” value [6, 19] was 0.54 ± 0.56. For the same compound, the “promoter activity interaction Z-score” value [6, 20] was -0.295 ± 0.4, the “promoter activity interaction Z-score” value [6, 21] was 0.224 ± 0.11 and the “promoter activity interaction Z-score” value [6, 22] was 1.46 ± 0.25.
